Hit rate of the full screen: of about 2,100 compounds, about 650 (31%) were called active. Not shown: some 16% with an inconclusive outcome. Some of the results follow. A number with no mark means an inactive call. Calls follow the shape of the dose curve; as a rule, active = well fitted inhibition curve with a large enough effect; inconclusive = small, poorly fitted or top-dose-only effect; inactive = flat fitted curve, though single readings scatter.
Potency is read from the fitted curve at half-maximal effect.

This assay in a line: qHTS for inhibitors of Vif-A3G interactions: Cherry picks. Also: nearly all actives have a fitted effect of over 80% in size. As to activity, negative = fluorescence increase: % of control where 0% means no effect. The settings on record: HeLa A3G-eYFP + Vif (tagged APOBEC3G with the HIV-1 protein that degrades it), 24 h; Potency: eYFP fluorescence increase; series mostly up to 36.9 µM; activity, negative = fluorescence increase: at the top concentration. The method, boiled down: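 HeLa cells stably expressing A3G-eYFP and Vif, cultured overnight then exposed to compounds at several concentrations for 24 hours at 37 C, 5% CO2; cellular yellow fluorescence (488 nm ex, 500-530 nm em) imaged on Acumen, MG132 positive control.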
A general note: In qHTS, concentration-response curves come from the screen itself.
Take `COc1ccc(NC(=O)c2oc3ccc(S(=O)(=O)N4CCOCC4)cc3c2C)cc1`: the “activity, negative = fluorescence increase” value is -0.471%. The same measure, in the same setting: next, `COc1cc(OC)cc(C(=O)Nc2ccc(N3CCN(C(=O)c4cccs4)CC3)cc2)c1`: -1.42%. As to `CCOC(=O)c1c(C)sc(-c2c(-c3ccccc3)[nH]c3[nH]c(=O)[nH]c(=O)c23)c1O`, the Potency is 7.31 µM (active). As for `COc1ccc(OC)c(NC(=O)Cn2c(=O)n(-c3ccc(Cl)cc3)c(=O)c3c(C)c(C)sc32)c1`, the Potency was 14.6 µM (active).

Consider `O=c1c(Cl)c2oc3ccccc3nc-2c2ccccc12`, for which the Potency is 18.4 µM (active).

On to `COc1ccccc1N1CCN(c2ncnc3c2oc2ccccc23)CC1`, for which the “activity, negative = fluorescence increase” value is 1.39%. Take `COc1ccc(S(=O)(=O)N2CCCOC2CNC(=O)C(=O)NCCc2ccco2)cc1C` (stereo not given): the “activity, negative = fluorescence increase” value is 0.138%. Consider `COc1ccc(-c2cc(C(=O)N/N=C/c3sccc3C)c3ccccc3n2)c(OC)c1`, for which the “activity, negative = fluorescence increase” value was -10.7%. Take `CCn1c(SCC(=O)Nc2cccc(O)c2)nc2c1c(=O)n(C)c(=O)n2C`: the “activity, negative = fluorescence increase” value was 2.18% [at 46.1 µM]. Take `CCN(CC)c1ccc2cc(-c3nc4ccccc4n3C)c(=O)oc2c1`: the Potency was 16.4 µM (active). Take `CN(Cc1cnn(Cc2ccccc2)c1)C(=O)c1cccc(S(=O)(=O)N2CCOCC2)c1`: the “activity, negative = fluorescence increase” value is -3.86%. The same measure, in the same setting: next, `CCOC(=S)SCC(=O)N1CCc2cc(OC)ccc2C1C1C(=O)CCCC1=O` (stereo not given): -8.79%; `C[C@@H]1O[C@@H](O[C@@H]2C(=O)c3c(O)cc(O)cc3O[C@H]2c2ccc(O)c(O)c2)[C@H](O)[C@H](O)[C@H]1O`: -4.71%. The same measure, in the same setting: next, `Cc1cc2c(cc(C(=O)OCC(=O)NCc3cccs3)n2C(C)C)o1`: -9.64%; `Cc1cc(NC(=O)NC(=O)c2ccccc2NC(=O)C(C)N)ccc1Oc1ncc(Br)cn1` (stereo not given): -14.1%. The same measure, in the same setting: next, `Cc1cccc(C)c1NC(=S)NC(C)CCc1ccccc1` (stereo not given): 8.84% [at 46.1 µM]; `S=c1[nH]cnc2sc(-c3ccccc3)cc12`: 2.34% [at 46.1 µM]. As for `CCOC(=O)c1c(CC(C)C)csc1/N=C/C1C(=O)CCCC1=O`, the “activity, negative = fluorescence increase” value is 2.43% [at 46.1 µM]. The same measure, in the same setting: in the case of `Cc1ccc(C(=O)O)cc1Nc1nc2ccccc2n2nnnc12` it was -17.3% [at 46.1 µM]; in that of `COC(=O)C1=C(C)N(Cc2ccco2)C(=O)/C1=C\c1ccc([N+](=O)[O-])cc1`, -5.03% [at 46.1 µM].

In the case of `COc1ccc(NC(=O)CN2C(=O)C3(SCC(=O)N3c3ccccc3)c3ccccc32)cc1Cl` (stereo not given), the “activity, negative = fluorescence increase” value was -4.85% [at 46.1 µM]. Same read-out and setting: in the case of `c1ccc(-c2nccc(-c3ccc4c(c3)OCO4)n2)cc1` it was -0.239%; in that of `CC(=O)c1cccc(-c2ccnc3c2CC(C(=O)NCC2CCOCC2)O3)c1` (stereo not given), -5.46%. For `N#CC1=C(N)Oc2ccc3ccccc3c2C1c1cccnc1` (stereo not given), the “activity, negative = fluorescence increase” value is -12.2%. In the case of `O=c1[nH]c2ccccc2nc1/C=C/c1ccc(F)cc1`, the Potency was 14 µM (active). Regarding `O=C1/C(=C/c2ccc([N+](=O)[O-])cc2)Oc2cc(O)ccc21`, the “activity, negative = fluorescence increase” value was -11.4% [at 46.1 µM].

Turning to `O=C(Nc1ncccn1)c1ccc([N+](=O)[O-])o1`, the “activity, negative = fluorescence increase” value is -21.8%.

With `O=C1/C(=C\c2ccc(O)cc2)SC(=S)N1Cc1ccccc1`, the “activity, negative = fluorescence increase” value was 8.8% [at 46.1 µM].

Regarding `Fc1cccc(Cc2c(-c3ccco3)nc3ccc(Br)cn23)c1`, the “activity, negative = fluorescence increase” value is -9.28%. For the molecule `COc1ccc(NC(=O)c2ccc(NC(=O)C(C)C)cc2)c([N+](=O)[O-])c1`, the Potency is 10.3 µM (active). As for `CC(NC(=S)Nc1cccc(C(F)(F)F)c1)C(C)(C)C` (stereo not given), the “activity, negative = fluorescence increase” value is 13.5% [at 46.1 µM]. `C/C(CCc1ccc2c(c1)OCO2)=N\NC(=S)NC(C)C`: the “activity, negative = fluorescence increase” value was -17.7% [at 46.1 µM].

Regarding `Cn1cc(/C=C2\SC(=O)N(c3ccccc3)C2=O)c2ccccc21`, the Potency is 20.6 µM (active). As to `CCS(=O)(=O)c1nn2c(N)c(/C=C3/C=CC(=O)C(OC)=C3)c(=O)nc2s1`, the “activity, negative = fluorescence increase” value is 13.5% [at 46.1 µM]. On to `CCn1cc(/C=C/c2cc[n+](C)cc2)c2ccccc21`, for which the Potency was 1.77 µM (active). For the molecule `CN(C)c1ccc(/C=C2\Oc3ccc(C#Cc4cccc(N)c4)cc3C2=O)cc1`, the Potency is 14 µM (active).

Turning to `COc1ccc2[nH]c(C(=O)N/N=C/c3ccc(OC)c(O)c3)cc2c1`, the “activity, negative = fluorescence increase” value is -3.2%. Still for that read-out and setting: in the case of `CC1C/C(=C/c2cccs2)C(=O)/C(=C/c2cccs2)C1` (stereo not given) it was 2.31%. Take `Cc1ccc(NS(=O)(=O)c2cc([N+](=O)[O-])ccc2N/N=C/c2sc(N3CCOCC3)nc2-c2ccccc2)c(C)c1`: the Potency was 0.158 µM (active). For `COc1ccccc1C1c2ccc3ccccc3c2Oc2ncn(CCN(C)C)c(=N)c21` (stereo not given), the “activity, negative = fluorescence increase” value is -6.82%. Take `Cc1ccc(-c2nc(-c3cc4cccc(OCc5cccc(F)c5)c4oc3=O)no2)cc1`: the Potency was 18.4 µM (active). Consider `O=C(N/N=C/c1cccc(F)c1)c1cc(-c2ccco2)nc2ccccc12`, for which the “activity, negative = fluorescence increase” value is -0.017%.

Consider `O=C(N/N=C/c1ccc(Cl)cc1)c1cc(-c2cccnc2)nc2ccccc12`, for which the “activity, negative = fluorescence increase” value was -2.64%. Still for that read-out and setting: in the case of `O=C(CN1c2cccc3cccc(c23)S1(=O)=O)Nc1ccc(S(=O)(=O)N2CCOCC2)cc1` it was -4.13% [at 46.1 µM]. Still for that read-out and setting: next, `O=C1NC(c2ccccc2Br)=N/C1=C\c1ccco1`: 2.97% [at 46.1 µM].

Consider `Oc1sc(C=Nc2ccccc2)c2ccccc12`, for which the Potency is 16.4 µM (active). Still for that read-out and setting: next, `CCOc1cc(N(CC)CC)ccc1/C=C(/C#N)c1nc2ccccc2[nH]1`: 4.61 µM (active); `CN1C/C(=C\c2ccc(N3CCOCC3)cc2)C(=O)/C(=C/c2ccc(N3CCOCC3)cc2)C1`: 18.4 µM (active).

With `COc1cc(/C=C/C(C)=NNc2ccccc2)ccc1O`, the “activity, negative = fluorescence increase” value is -7.3%. The same measure, in the same setting: next, `COc1cc(/C=N/NC(=O)c2cc(-c3c(C)nn(-c4ccccc4)c3C)n[nH]2)ccc1O`: -8.18%.

The values above are taken from PubChem BioAssay AID651812 (National Center for Advancing Translational Sciences (NCATS), 2012).
